Experimental findings from PubChem BioAssay are described below.

A short description of assay [1]: small molecules captured by biotinylated probe aFSTL3 – biochemical, small-molecule microarray, fluorescence 635/667, stem cell growth factor project, primary screen (AID 1064).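 Also: measures binding of the biotinylated anti-FSTL3 antibody to printed compounds.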 The settings on record: higher = more signal.
Assay [2] can be described thus: binders from COS7 lysate, DM2A8 probe, primary screen, torsin A project, cell lysate, small-molecule microarray, fluorescence 635/667 (AID 1065). The note with it: higher = more signal, COS7 lysate expressing mutant human TOR1A.
The nature of assay [3]: small molecules captured by biotinylated probe aFGF2 – biochemical, small-molecule microarray, fluorescence 635/667, stem cell growth factor project, primary screen (AID 1067).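 Also: measures binding of biotinylated aFGF2 protein to printed compounds on slides; z-score merges feature fluorescence and signal-to-noise across triplicate slides.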 The settings on record: higher = more signal.
Assay [4] in a line: small molecules captured by biotinylated probe aFGF10 – biochemical, small-molecule microarray, fluorescence 635/667, stem cell growth factor project, primary screen (AID 1071).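 Also: score merges 667 nm spot intensity and signal to noise from triplicate slides.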 The settings on record: higher = more signal.
Assay [5] deals with Neurogenic locus notch homolog protein 2 (Homo sapiens) (UniProt Q04721). The assay is described as follows: small molecules binding Notch2 protein – biochemical, small-molecule microarray, 635 nm fluorescence, stem cell growth factors, primary screen (AID 1073). The settings on record: higher = more signal.
For assay [6], the target named is Pro-neuregulin-1, membrane-bound isoform (Homo sapiens) (UniProt Q02297). The assay is described as follows: small molecules binding neuregulin-1 protein – biochemical, small-molecule microarray, fluorescence 635/667, psychiatric disease protein project, primary screen (AID 1075).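 Also: score combines 667 nm spot fluorescence with signal to noise.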 The note with it: NRG1 binding, 635 nm fluorescence, higher = more signal.
Chain of Pro-neuregulin-1, membrane-bound isoform (Homo sapiens) (Q02297 whole entry, looked up, the tested form may be a part, canonical isoform): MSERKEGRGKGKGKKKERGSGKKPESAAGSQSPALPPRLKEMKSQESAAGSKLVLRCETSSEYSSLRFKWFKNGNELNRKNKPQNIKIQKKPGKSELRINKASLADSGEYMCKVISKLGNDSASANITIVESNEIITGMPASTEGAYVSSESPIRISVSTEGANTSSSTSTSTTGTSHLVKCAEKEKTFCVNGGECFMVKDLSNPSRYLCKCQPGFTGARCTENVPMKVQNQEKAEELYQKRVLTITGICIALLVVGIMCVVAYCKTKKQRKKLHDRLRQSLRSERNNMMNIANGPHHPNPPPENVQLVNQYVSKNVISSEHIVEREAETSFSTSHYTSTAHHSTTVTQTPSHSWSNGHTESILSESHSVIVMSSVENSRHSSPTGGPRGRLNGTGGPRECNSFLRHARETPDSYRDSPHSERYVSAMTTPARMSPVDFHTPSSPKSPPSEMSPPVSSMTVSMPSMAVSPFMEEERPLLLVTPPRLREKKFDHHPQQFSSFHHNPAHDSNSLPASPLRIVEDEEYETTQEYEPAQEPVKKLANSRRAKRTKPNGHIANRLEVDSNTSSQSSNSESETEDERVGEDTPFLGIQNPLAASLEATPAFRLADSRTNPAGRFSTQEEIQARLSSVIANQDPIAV
Assay [7] deals with Neuregulin-1 EGF-like domain. The assay is described as follows: small molecules binding NRG1 EGF domain – biochemical, small-molecule microarray, 635 nm fluorescence, primary screen (AID 1081).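 Also: binding of the protein to compounds printed on small-molecule microarray slides.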 The settings on record: higher = more signal.
Assay [8] in a line: FRG1 expression reporter modulators in myotubes – cell-based, C2C12 myotubes, firefly/Renilla luciferase, luminescence, FRG1 inhibition for FSHD, primary screen (AID 1084). The note with it: FRG1 promoter luciferase, higher = more signal, called active from +8 up or from −8 down.
The nature of assay [9]: small molecules captured by biotinylated probe aFST – biochemical, small-molecule microarray, fluorescence 635/667, stem cell growth factor project, primary screen (AID 1086).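 Also: score merges 667 nm fluorescence with signal-to-noise of each printed compound spot.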 The settings on record: higher = more signal.
The nature of assay [10]: binders of probe aHhip on microarray, primary screen, stem cell growth factor project, biochemical, small-molecule microarray, fluorescence 635/667 (AID 1087).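 Also: score merges spot fluorescence at 667nm with spot signal to noise ratio.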 The settings on record: higher = more signal.
Assay [11] relates to PRMT1 (protein arginine N-methyltransferase 1). The assay is described as follows: small molecules binding arginine methyltransferase PRMT1 – biochemical, small-molecule microarray, 635 nm fluorescence, primary screen (AID 1088).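 Also: binding of Prmt1 protein to compounds spotted on small-molecule microarray slides.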 The settings on record: higher = more signal.
Assay [12] can be described thus: growth effects on S. cerevisiae YJM789 – YJM789 clinical isolate, OD600, 24 h, basal, primary screen (AID 1089).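 Also: growth of clinical yeast isolate S. cerevisiae YJM 789 seeded 1000 cells per well; test concentration not given here.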 The settings on record: higher = more signal, called active from +8 up or from −8 down.
Assay [13] can be described thus: S. pombe growth modifiers, basal conditions – strain 972, OD600, 24 h, no modulator, primary screen (AID 1090).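 Also: basal condition with compound alone and no growth modifier present; test concentration not given here.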 The note with it: S. pombe 972 growth, higher = more signal, called active from +8 up or from −8 down.
Assay [14] in a line: budding yeast growth modifiers under rapamycin – strain BY4716, OD600, 96 h, primary screen (AID 1091). Also: test concentration not given here. The note with it: S. cerevisiae BY4716 + rapamycin, higher = more signal, called active from +8 up or from −8 down.
Assay [15] addresses Torsin-1A-interacting protein 2 (Homo sapiens) (UniProt Q8NFQ8). The assay is described as follows: small molecules binding lysate-expressed LULL1 – cell lysate, human LULL1 lysate, 635/667 nm fluorescence, primary screen (AID 1092).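 Also: probe is lysate of COS7 cells overexpressing human LULL1; score merges per-feature 667 nm fluorescence with signal-to-noise.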 The settings on record: small-molecule microarray, hLULL1 lysate binding, 635 nm fluorescence; higher = more signal.
Assay [16] can be described thus: optical density change of DRC41 E. coli – strain DRC41, OD650, 24 h, E. coli filamentation project, primary screen (AID 1093).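 Also: MC1000 strain lacking acrAB efflux and sulA so SOS filamentation is blocked; test concentration not given here.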 The settings on record: E. coli DRC41 growth, higher = more signal, called active from +8 up or from −8 down.
Assay [17] can be described thus: probe aLefty2 binding to arrayed compounds – biochemical, biotinylated probe, 635/667 nm fluorescence, primary screen (AID 1094).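 Also: score merges spot fluorescence near 667 nm with spot signal-to-noise ratio.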 The note with it: small-molecule microarray, higher = more signal.
Assay [18] has as its system Noggin (protein binding on small-molecule microarray). The assay is described as follows: small molecules binding Noggin protein – biochemical, 635/667 nm fluorescence, primary screen (AID 1095).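 Also: score merges 667 nm feature fluorescence with signal to noise over triplicate slides.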 The settings on record: 635 nm fluorescence, higher = more signal.
For assay [19], the target named is Neurogenic locus notch homolog protein 3 (Homo sapiens) (UniProt Q9UM47). The assay is described as follows: small molecules binding NOTCH3 protein – biochemical, 635/667 nm fluorescence, primary screen (AID 1096). The settings on record: small-molecule microarray, 635 nm fluorescence, higher = more signal.
Chain of Neurogenic locus notch homolog protein 3 (Homo sapiens) (Q9UM47 whole entry, looked up): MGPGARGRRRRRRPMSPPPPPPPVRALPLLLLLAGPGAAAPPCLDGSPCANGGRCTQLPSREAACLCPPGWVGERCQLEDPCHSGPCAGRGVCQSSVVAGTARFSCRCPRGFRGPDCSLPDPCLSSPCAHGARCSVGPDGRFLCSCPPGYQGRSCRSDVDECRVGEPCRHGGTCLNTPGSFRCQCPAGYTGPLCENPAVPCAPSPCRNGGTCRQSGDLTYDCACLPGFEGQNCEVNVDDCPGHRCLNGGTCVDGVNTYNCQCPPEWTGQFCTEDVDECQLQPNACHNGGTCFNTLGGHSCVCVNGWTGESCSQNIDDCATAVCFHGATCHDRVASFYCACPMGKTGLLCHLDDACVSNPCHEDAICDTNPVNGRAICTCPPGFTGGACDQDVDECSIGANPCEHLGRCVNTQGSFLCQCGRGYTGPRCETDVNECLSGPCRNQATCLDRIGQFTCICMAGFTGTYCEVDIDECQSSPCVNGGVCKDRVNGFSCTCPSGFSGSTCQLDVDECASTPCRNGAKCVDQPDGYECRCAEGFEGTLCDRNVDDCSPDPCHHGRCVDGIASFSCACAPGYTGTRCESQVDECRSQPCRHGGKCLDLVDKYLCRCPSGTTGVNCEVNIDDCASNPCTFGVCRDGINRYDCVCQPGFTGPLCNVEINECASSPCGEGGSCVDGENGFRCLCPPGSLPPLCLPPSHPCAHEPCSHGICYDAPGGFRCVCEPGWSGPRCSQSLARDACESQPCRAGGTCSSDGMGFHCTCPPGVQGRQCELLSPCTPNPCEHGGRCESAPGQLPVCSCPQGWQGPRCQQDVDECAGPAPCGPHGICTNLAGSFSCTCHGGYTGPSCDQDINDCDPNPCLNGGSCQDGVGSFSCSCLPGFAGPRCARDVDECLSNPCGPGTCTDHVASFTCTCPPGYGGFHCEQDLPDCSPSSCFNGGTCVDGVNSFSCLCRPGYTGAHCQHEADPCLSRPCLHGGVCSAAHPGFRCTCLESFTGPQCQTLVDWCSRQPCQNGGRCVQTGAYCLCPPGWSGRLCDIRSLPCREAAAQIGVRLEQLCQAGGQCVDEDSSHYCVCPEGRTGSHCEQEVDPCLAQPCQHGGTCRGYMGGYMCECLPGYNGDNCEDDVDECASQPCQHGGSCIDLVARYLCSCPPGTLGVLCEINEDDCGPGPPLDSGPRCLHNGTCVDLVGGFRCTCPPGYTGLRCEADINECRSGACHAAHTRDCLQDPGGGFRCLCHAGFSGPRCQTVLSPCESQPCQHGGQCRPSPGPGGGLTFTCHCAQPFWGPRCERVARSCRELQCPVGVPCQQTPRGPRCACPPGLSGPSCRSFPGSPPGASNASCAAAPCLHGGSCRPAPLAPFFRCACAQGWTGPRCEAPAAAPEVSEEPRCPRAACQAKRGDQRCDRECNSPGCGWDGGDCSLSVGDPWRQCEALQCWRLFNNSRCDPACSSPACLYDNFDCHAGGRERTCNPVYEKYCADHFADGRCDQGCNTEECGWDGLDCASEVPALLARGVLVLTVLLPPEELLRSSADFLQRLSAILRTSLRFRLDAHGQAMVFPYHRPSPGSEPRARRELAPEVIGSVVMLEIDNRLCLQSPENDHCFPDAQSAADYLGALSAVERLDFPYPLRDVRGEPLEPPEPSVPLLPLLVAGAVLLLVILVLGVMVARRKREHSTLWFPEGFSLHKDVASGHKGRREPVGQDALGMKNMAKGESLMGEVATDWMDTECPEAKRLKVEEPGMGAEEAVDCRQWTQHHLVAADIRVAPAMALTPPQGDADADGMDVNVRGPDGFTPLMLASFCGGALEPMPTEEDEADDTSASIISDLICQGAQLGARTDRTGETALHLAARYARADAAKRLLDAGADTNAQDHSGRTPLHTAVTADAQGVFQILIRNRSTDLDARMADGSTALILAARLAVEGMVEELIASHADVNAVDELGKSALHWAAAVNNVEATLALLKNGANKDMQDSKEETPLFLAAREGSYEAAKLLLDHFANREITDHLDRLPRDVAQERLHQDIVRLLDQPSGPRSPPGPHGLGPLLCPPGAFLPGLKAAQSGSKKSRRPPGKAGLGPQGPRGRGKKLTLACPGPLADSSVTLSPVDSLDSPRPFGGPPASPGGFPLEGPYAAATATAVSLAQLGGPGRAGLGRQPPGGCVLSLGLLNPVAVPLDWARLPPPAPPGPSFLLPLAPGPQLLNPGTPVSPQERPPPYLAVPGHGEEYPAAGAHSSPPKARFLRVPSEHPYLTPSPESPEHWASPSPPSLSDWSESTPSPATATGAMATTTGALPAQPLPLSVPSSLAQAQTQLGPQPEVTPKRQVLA
Assay [20] is described as follows: probe aEGFR binding to arrayed compounds – biochemical, biotinylated probe, 635/667 nm fluorescence, primary screen (AID 1097).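 Also: probe is a biotinylated anti-EGFR antibody binding compounds printed on slides; score combines fluorescence near 667 nm and signal to noise of each spot.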 The settings on record: small-molecule microarray, higher = more signal.

The structures appear in SMILES notation. The source made the active and inactive calls.

Chain of Torsin-1A-interacting protein 2 (Homo sapiens) (Q8NFQ8 whole entry, looked up): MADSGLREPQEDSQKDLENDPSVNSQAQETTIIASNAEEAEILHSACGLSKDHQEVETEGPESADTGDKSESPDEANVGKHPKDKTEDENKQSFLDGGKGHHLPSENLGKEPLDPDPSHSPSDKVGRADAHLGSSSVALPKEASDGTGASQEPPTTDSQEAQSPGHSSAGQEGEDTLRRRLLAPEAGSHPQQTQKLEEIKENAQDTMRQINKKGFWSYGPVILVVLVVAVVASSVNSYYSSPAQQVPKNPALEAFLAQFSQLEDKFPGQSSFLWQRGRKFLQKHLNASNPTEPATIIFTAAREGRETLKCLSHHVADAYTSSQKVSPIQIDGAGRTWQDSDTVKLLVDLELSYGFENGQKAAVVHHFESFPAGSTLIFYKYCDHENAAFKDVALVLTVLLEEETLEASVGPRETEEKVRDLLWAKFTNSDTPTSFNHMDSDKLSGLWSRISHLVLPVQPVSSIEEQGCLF

Take `O=C1O[C@H](c2ccccc2)[C@H](c2ccccc2)N2[C@H]1[C@@H](C(=O)NC[C@H](O)c1ccccc1)[C@]1(C(=O)Nc3ccc(C#CC4=CCCCC4)cc31)[C@H]2c1ccc(O)cc1`: the composite z-score came out at 0.84 in [1]; 0.891 in [2]; 0.146 in [3]; 0.962 in assay [4]; 0.671 in [5]; 1.4 in assay [6]. Further, the composite z-score is 1.16 in assay [7]; 0.826 in assay [9]; -0.0618 in assay [10]; 1.55 in [11]; 2.59 in [15]; -0.0766 in assay [17]. Also, the composite z-score was 1.61 in [18], 1.08 in [19] and 0.272 in assay [20]. The z-score in [8] is 0.733 (inactive); in assay [12], 0.896 (inactive); in assay [13], 0.543 (inactive); in [14], 1.62 (inactive); in assay [16] it was 2 (inactive).
`COCCOC(=O)N1C(=O)[C@@]2(c3cc(C#CCC(C(=O)OC)C(=O)OC)ccc31)[C@H](c1ccc(OCCO)cc1)N1[C@H](c3ccccc3)[C@H](c3ccccc3)OC(=O)[C@H]1[C@@H]2C(=O)NC[C@H](O)c1ccccc1`: the composite z-score in [1] was -1.25; in assay [2], 0.501; in assay [3] it was -0.0272; in [4], 1.15; in assay [5] it was 1.45; in [6] it was 0.824. The composite z-score is 1.28 in [7]; -0.158 in assay [9]; -0.521 in assay [10]; 1.53 in assay [11]; 3.51 in assay [15]; -0.426 in [17]. Moreover, the values for the composite z-score in assay [18], in assay [19] and in [20] were 1.46, 1.08 and -0.0389, respectively. The z-score in assay [8] was -0.89 (inactive); in assay [12], 2.11 (inactive); in assay [13], 1.7 (inactive); in [14], 7.38 (inactive); in assay [16], 0.0053 (inactive).
As to `Cc1ccc(C(C)CC(O)C2C=CC3C(=O)NC(=O)C3N2Nc2ccccn2)o1` (stereo not given), the composite z-score is -0.0428 in [1]; 0.573 in assay [2]; -0.0951 in [3]; 0.174 in assay [4]; -0.0116 in assay [5]; 0.753 in assay [6]. Also, the composite z-score is 0.845 in assay [7]; 0.0821 in assay [9]; -0.249 in [10]; 1.09 in [11]; 1.94 in assay [15]; -0.0225 in [17]. For the same compound, the composite z-score in assay [18] was 0.312; in [19] it was -0.233; in [20] it was -0.0302. For the same compound, the z-score in [8] is 0.327 (inactive); in [12] it was 0.633 (inactive); in assay [13] it was 0.0293 (inactive); in assay [14] it was 0.124 (inactive); in assay [16] it was 0.504 (inactive).
For `C=CCC(OC(C)=O)[C@@H]1[C@@H](N(Cc2cc3ccccc3o2)C(=O)c2cccc3ccccc23)c2cc(OCCCO)ccc2N1C(=O)Cc1ccc(OC)cc1` (stereo not given in full), the composite z-score in assay [1] is -0.295; in [2], -0.52; in [3] it was -0.0128; in assay [4] it was 0.0939; in [5], 0.0751; in assay [6], 0.758. The composite z-score in [7] was 0.111; in [9] it was -0.0464; in assay [10] it was -0.109; in assay [11], 0.21; in assay [15] it was 1.33; in [17], -0.0745. The composite z-score in assay [18] is 0.342; in assay [19] it was -0.351; in [20], -0.0967. For the same compound, the z-score was -0.709 (inactive) in [8]; -0.0559 (inactive) in assay [12]; -0.28 (inactive) in assay [13]; 0.351 (inactive) in assay [14]; -0.829 (inactive) in assay [16].
Regarding `O=C1OCCC=C[C@H]2OC34C=CCN(CCN5CCOCC5)C(=O)[C@H]3N(CCO)C(=O)[C@@H]4C12` (stereo not given in full), the composite z-score in assay [1] is -0.217; in assay [2], 1.12; in assay [3], -0.179; in [4], 0.127; in assay [5], -0.621; in assay [6], -0.714. Besides, the composite z-score was 0.916 in [7]; -0.569 in [9]; -0.489 in assay [10]; 0.134 in assay [11]; -0.114 in assay [15]; -0.145 in assay [17]. Moreover, the figures for the composite z-score in [18], in assay [19] and in assay [20] were 0.922, 0.439 and -0.23, respectively. Moreover, the z-score in [8] was -0.0663 (inactive); in assay [12] it was -0.698 (inactive); in assay [13], -0.518 (inactive); in [14], -0.482 (inactive); in [16], 0.0484 (inactive).
